# Reference: PubChem BioAssay (NCI)
# About 83,000 compounds went through this panel and 20% of them were active in at least one assay; those are over-represented in the sample as a whole.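 Interpretation: 100, growth as untreated; towards 0, rising growth inhibition; 0, no net growth; 0 to -100, cell death. Compounds scoring below 10 were considered active.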 Values without a mark were called inactive. Active and inactive are the calls of the source.
# System: HCT-15 colon
# Assay: NCI-60 one-dose screen, 48 h (100 = growth as untreated, 0 = no growth, -100 = all killed)
# Settings: 10 µM
row,SMILES,growth [%]
1,COCCCC/C(=N\OCCN)c1ccc(C(F)(F)F)cc1,103
2,Cc1ccccc1N=C(c1ccccc1)C1C(=O)c2ccccc2C1=O,58.7
3,O=C(O)C(c1ccccc1)C(O)c1ccccc1 (stereo not drawn),102
4,CC(C)(C)c1cc(O)c(C(C)(C)C)cc1O,97.9
5,O=C(CCNNC(=O)c1ccncc1)NCc1ccccc1,81.8
6,CCCNc1ccc(C2=NCCCN2)cc1,97.8
7,O=[N+]([O-])c1ccc(O)c(S(=O)(=O)O)c1,98.1
8,O=C(O)c1cccc([N+](=O)[O-])c1O,99.9
9,O=[N+]([O-])c1ccc(N=Nc2ccccc2)cc1,100
10,O=C(CC(=O)c1ccccc1O)c1ccccc1,74.4
11,CCn1c(=O)n(C)c2c(=O)n(C)c(=O)n(C)c21,106
12,CCCCCCCCCCCCCCCCC1CC(=O)OC1=O (stereo not drawn),107
13,O=C1c2ccccc2C(=O)N1OCc1ccccc1,109
14,C[C@@H](c1ccccc1)[C@@H](C(=O)O)c1ccccc1,95.4
15,Nc1ccc(CC(=O)O)c(N)c1,106
16,CC(C)COC(=O)COC(=O)OCCOCCOC(=O)OCC(=O)OCC(C)C,104
17,S=C(Nc1ccccc1)N1CCCCC1,105

row,SMILES,growth [%]
1,O=C(O)CCCc1ccccc1,101
2,COc1cc(OC)c2ccc(=O)oc2c1,96.4
3,Cc1cc(=O)[nH]c(NN=C2CCCC2)n1,106
4,Nc1ccc(C(=O)c2ccc(N)c(Br)c2)cc1Br,18
5,CCCC(=O)c1cc(C)ccc1OC,100
6,Nc1ccc(NC(=O)c2cccc(N)c2)cc1,101
7,O=C(N/N=C/c1ccccc1O)Nc1nn[nH]n1,91.1
8,CCOC(=O)/C(C#N)=C/c1cccc(C)c1,108
9,c1ccc(/C(=N\N=C(/c2ccccc2)c2cccs2)c2cccs2)cc1,92.4
10,Nc1ccccc1C(=O)Nc1ccc(Cl)cc1Cl,101
11,CC1=CC(=O)c2ccccc2C1=O,102
12,Cc1nc2ccccc2c2nnc(SCC(=O)N(Cc3ccccc3)c3ccccc3)n12,90.4
13,CC1=C(/C=C/C(C)=C/C=C/C(C)=C/CO)C(C)(C)CCC1,112
14,CC(=O)Nc1cccc(Cl)c1C,106
15,COc1cc([C@@H]2c3cc4c(cc3[C@H](O)[C@H]3COC(=O)[C@H]23)OCO4)cc(OC)c1OC,10.4
16,CC1CCC(C(=O)O)N1 (stereo not drawn),110

# System: HT29 colon
# Assay: as above
# Settings: 10 µM
row,SMILES,growth
1,COCCCC/C(=N\OCCN)c1ccc(C(F)(F)F)cc1,96%
2,Cc1ccccc1N=C(c1ccccc1)C1C(=O)c2ccccc2C1=O,75.9%
3,O=C(O)C(c1ccccc1)C(O)c1ccccc1 (stereo not drawn),96.5%
4,CC(C)(C)c1cc(O)c(C(C)(C)C)cc1O,98.3%
5,O=C(CCNNC(=O)c1ccncc1)NCc1ccccc1,105%
6,CCCNc1ccc(C2=NCCCN2)cc1,96%
7,O=[N+]([O-])c1ccc(O)c(S(=O)(=O)O)c1,104%
8,O=C(O)c1cccc([N+](=O)[O-])c1O,101%
9,C/C=C/CC(C)C(O)C1C(=O)NC(CC)C(=O)N(C)CC(=O)N(C)C(CC(C)C)C(=O)NC(C(C)C)C(=O)N(C)C(CC(C)C)C(=O)NC(C)C(=O)NC(C)C(=O)N(C)C(CC(C)C)C(=O)N(C)C(CC(C)C)C(=O)N(C)C(C(C)C)C(=O)N1C (stereo not drawn),-37.2% (active)
10,O=[N+]([O-])c1ccc(N=Nc2ccccc2)cc1,92.2%
11,O=C(CC(=O)c1ccccc1O)c1ccccc1,87.8%
12,CCn1c(=O)n(C)c2c(=O)n(C)c(=O)n(C)c21,101%
13,O=C1c2ccccc2C(=O)N1OCc1ccccc1,103%
14,C[C@@H](c1ccccc1)[C@@H](C(=O)O)c1ccccc1,103%
15,CC(=O)C1CCCCC1,104%
16,Nc1ccc(CC(=O)O)c(N)c1,107%
17,CC(C)COC(=O)COC(=O)OCCOCCOC(=O)OCC(=O)OCC(C)C,101%
18,S=C(Nc1ccccc1)N1CCCCC1,102%

row,SMILES,growth
1,O=C(O)CCCc1ccccc1,109%
2,Cc1cc(=O)[nH]c(NN=C2CCCC2)n1,107%
3,Nc1ccc(C(=O)c2ccc(N)c(Br)c2)cc1Br,-14.2% (active)
4,CCCC(=O)c1cc(C)ccc1OC,107%
5,Nc1ccc(NC(=O)c2cccc(N)c2)cc1,105%
6,O=C(N/N=C/c1ccccc1O)Nc1nn[nH]n1,104%
7,CCOC(=O)/C(C#N)=C/c1cccc(C)c1,99%
8,c1ccc(/C(=N\N=C(/c2ccccc2)c2cccs2)c2cccs2)cc1,95.4%
9,Nc1ccccc1C(=O)Nc1ccc(Cl)cc1Cl,93.2%
10,CC1=CC(=O)c2ccccc2C1=O,112%
11,COC(=O)Nc1nc2ccc(C(=O)c3cccs3)cc2[nH]1,2.02% (active)
12,CCOC(=O)C(C#N)Cc1ccccc1 (stereo not drawn),104%
13,Cc1nc2ccccc2c2nnc(SCC(=O)N(Cc3ccccc3)c3ccccc3)n12,96.1%
14,CC1=C(/C=C/C(C)=C/C=C/C(C)=C/CO)C(C)(C)CCC1,112%
15,CC(=O)Nc1cccc(Cl)c1C,97.1%
16,COc1cc([C@@H]2c3cc4c(cc3[C@H](O)[C@H]3COC(=O)[C@H]23)OCO4)cc(OC)c1OC,4.93% (active)
17,CC1CCC(C(=O)O)N1 (stereo not drawn),94.1%
